# EWS-Fli inh: EWS/Fli transcriptional activity inhibition | A673 NR0B1-luciferase reporter, viability-normalised | inhibition, % at 12.6 µM | hit rate 0.67% among 350,000 | AID 651661;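 active = mean inhibition of at least 50% after viability correction, with every replicate also passing that limit; inconclusive = mean reaches 50% but only one of two replicates passes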;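 note: firefly luciferase signal divided by Alamar Blue viability fluorescence both relative to DMSO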
# PGC1a acetyl inh: PGC1a acetylation modulation, inhibitor mode; U2OS PGC1a acetylation, AlphaScreen anti-acetyl-lysine; with virally co-expressed GCN5 acetyltransferase; inhibition, % at 15.6 µM; hit rate 0.17% among 350,000; AID 651687;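 active = every replicate shows inhibition of at least 40%; inconclusive = mean inhibition at least 40% but some replicate below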;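 note: 0% = neutral control wells and 100% = positive control wells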
# Env fusion inh: blocks HIV Env-driven cell-cell fusion; HeLa-JRFL Env/CEM21 cell fusion, luciferase; inhibition, % at 12.3 µM; hit rate 1.1% among 360,000;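 active = mean replicate inhibition score of at least 50 and every replicate individually at or above 50; inconclusive = only one of the two criteria met; inactive = mean below 50 and not all replicates reaching 50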;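 note: 0% = plate neutral controls and 100% = maraviroc near 300 nM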
# GSIS activator: GLuc luminescence reporter in INS-1E cells, primary screen for activators of glucose-dependent secretion of insulin. INS-1E GLuc reporter insulin secretion, 2-3 h. activation, % at 16.6 µM. hit rate 0.61% among 370,000;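 active = lowest replicate activation of at least 40%, so every replicate reaches that level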;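 note: 0% = median of neutral control wells and 100% = median of IBMX positive control wells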
# PAX8 inh HTS: PAX8 transcriptional activity inhibition. RMG-I TPO-luciferase reporter, SteadyGlo, 24 h. inhibition, % at 12.6 µM. hit rate 1.2% among 360,000. AID 652154;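 active = mean replicate inhibition at least 60% with every replicate also reaching 60%; inconclusive = only one of the two criteria is met; inactive = mean below 60% and not all replicates reaching 60%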;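 note: luciferase light reporting Pax8 driven TPO promoter activity; plate controls were median of neutral control wells for no effect and mitoxantrone controls for full effect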
# F508del corr: CFTR F508del correction in bronchial cells; CFBE cells, YFP halide quenching; stimulated with forskolin plus potentiator P3; % fluorescence drop versus neutral controls; AID 720511; activity (quench increase), % at 7.58 µM; hit rate 0.36% among 350,000;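 active = mean added fluorescence quench of at least 8% versus neutral control, with both replicates also reaching 8%; inconclusive = only one of the mean or replicate conditions met; inactive = mean below 8% and not both replicates reaching 8%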;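 note: cells transiently co-express mutant CFTR-F508del with the halide-sensitive YFP; corrector assay measuring rescue of mutant channel to the surface after 24 h compound exposure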
# * = called active by the depositor; ? = inconclusive; . = no result shown; ! = a repeat was not active; [ ] = remark or other dose. Rows were chosen to be rich in hits. Some 2.7% of all compounds tested hit in one or more screens of this group.
SMILES,EWS-Fli inh,PGC1a acetyl inh,Env fusion inh,GSIS activator,PAX8 inh HTS,F508del corr
Cc1ccccc1-c1ccc2c(c1)O[C@H](CN(C)C(=O)Nc1ccc(C(F)(F)F)cc1)[C@H](C)CN([C@@H](C)CO)S2(=O)=O,8,0,56*[16.7 µM],-8,77*,-3
COc1ccc(S(=O)(=O)Nc2ccc3c(c2)C(=O)N([C@H](C)CO)C[C@@H](C)[C@H](CN(C)S(=O)(=O)c2ccc(C)cc2)OCCCC[C@@H](C)O3)cc1,9,-14,-19[16.7 µM],-8,67*,-2
CNC[C@@H]1OCCCC[C@@H](C)Oc2ccc(NC(=O)CCC(F)(F)F)cc2C(=O)N([C@@H](C)CO)C[C@H]1C,1,7,9[16.7 µM],13,-4,-2
CCN(C(=O)COc1ccc2ccc(=O)oc2c1)C1CCCCC1,-7,-4,.,18,12,18*
C[C@H]1CN([C@@H](C)CO)S(=O)(=O)c2ccc(C#Cc3ccccc3F)cc2O[C@H]1CN(C)C(=O)c1ccc2c(c1)OCO2,22,5,43[16.7 µM],-32,90*,9.6*
COc1ccccc1CNC(=O)Nc1nc(C(N)Cc2ccc(Cl)cc2)cs1 (configuration not stated),10,6,8,.,24,8.3*
COc1cc(C2C(C#N)=C(N)Oc3cc(O)ccc32)cc(OC)c1OC (configuration not stated),.,22,-156,.,.,.
CCOC(=O)c1ccc(-n2c(-c3ccco3)nc3ccccc3c2=O)cc1,.,.,-3,.,.,.
CCCC(=O)Nc1ccc2c(c1)C(=O)N(C)[C@@H]1CC[C@@H](CC(=O)Nc3ccccc3)O[C@H]1CO2,-3,-2,11[16.7 µM],-3,-14,-3
OC[C@@H]1[C@@H](c2ccc(C#Cc3ccccc3)cc2)[C@@H]2CN(Cc3ccccn3)CCCCN12,.,.,.,-20,.,.
CS(=O)(=O)N1CCCCC1c1cc(C(=O)Nc2ccccc2)no1 (configuration not stated),-49,1,-5,-2,-236,0
C[C@@H]1CN([C@@H](C)CO)C(=O)Cc2cc(NC(=O)Nc3ccc(F)cc3)ccc2O[C@@H]1CN(C)Cc1ccc(Cl)c(Cl)c1,15,-12,14,-9,81*,-1
CCN1/C(=C\C(=S)Nc2ccccc2)Sc2ccccc21,-62,.,-10,.,-71,3
O=C1OCCC1Sc1nnc(-c2ccc(Cl)cc2Cl)o1 (configuration not stated),49,9,59*,-9,53,1
CS(=O)(=O)N1CCCCC1c1cc(C(=O)Nc2cccc(C#N)c2)no1 (configuration not stated),-27,-14,13,41*,-37,3
O=C(/C=C/c1ccccc1)c1c[nH]c2ccccc12,-118,-6,-245,-3,-12,1
CCc1ccc(OCC(=O)NC(=S)Nc2ccc(F)cc2)c(Br)c1,.,-5,.,59*,.,.
C[C@@H]1CCCCO[C@@H](CN(C)C(=O)c2ccccc2)[C@@H](C)CN([C@@H](C)CO)C(=O)c2cc(NC(=O)Nc3ccc(C(F)(F)F)cc3)ccc2O1,-5,13,-5[16.7 µM],1,86*,0
CCCNC(=O)N1CC2(CN(C)C2)c2c(n(C)c3cc(OC)ccc23)[C@H]1CO,39,4,.,7,.,-2
C[C@H](CO)N1C[C@H](C)[C@H](CN(C)C(=O)Cc2ccccn2)Oc2ncc(C#CC3CCCCC3)cc2C1=O,-4,-42,7[16.7 µM],-7,0,-2
CN(C)C(=O)C[C@H]1C[C@@H]2c3cc(NS(=O)(=O)c4ccc(F)cc4)ccc3O[C@@H]2[C@H](CO)O1,-5,10,13[16.7 µM],-1,-7,-1
CC(C)CN(CCCNC(=O)CN1C(=O)CSc2ccc(S(=O)(=O)N3CCOCC3)cc21)CC(C)C,5,.,7,16,-13,10*
C[C@H]1CN([C@@H](C)CO)C(=O)Cc2cc(NS(=O)(=O)c3ccccc3)ccc2O[C@H]1CN(C)Cc1ccccc1,1,-6,0[16.7 µM],-7,9,2
NCC[C@H]1CC[C@H](NC(=O)C2CC2)[C@H](CO)O1,4,.,.,6,.,1
COc1cccc2c1C(=O)c1c(O)c3c(c(O)c1C2=O)CC(O)(C(C)=O)CC3OC1CC(N(C)C)C(O)C(C)O1 (configuration not stated),65*,?,58*,-14,103*,34*
SMILES,EWS-Fli inh,PGC1a acetyl inh,Env fusion inh,GSIS activator,PAX8 inh HTS,F508del corr
CSc1ccc(NC(=O)Nc2cc(C)ccn2)cc1,52*,-11,-109,-1,-82,2
O=C(NCC(F)(F)F)[C@@H]1c2ccccc2C(=O)N(CC23CC4CC(CC(C4)C2)C3)[C@H]1c1ccc(CO)cc1,1,-1,74*[16.7 µM],.,15,-2
Fc1ccccc1CNc1ncnc2sccc12,39,.,39,5,28,0
Cc1ccnc2c1ccc1cccnc12,38,.,-199,12,80*,9.4*
Nc1nc(NCC2CCCO2)nc(Nc2ccc(F)cc2)c1[N+](=O)[O-] (configuration not stated),.,7,-57,-2,-6,.
COc1ccc(S(=O)(=O)N(C)C[C@H]2OCCCC[C@H](C)Oc3ccc(NS(=O)(=O)c4cccs4)cc3C(=O)N([C@@H](C)CO)C[C@H]2C)cc1,4,-13,-51[16.7 µM],12,-4,-1
COc1ccc(NC(=O)N2C[C@H]3[C@@H](c4ccccc42)[C@@H](CO)N3C(=O)C2CCCCC2)cc1,-5,-2,.,-4,-6,-3
C[C@@H]1CN([C@@H](C)CO)S(=O)(=O)c2ccc(C#Cc3ccncc3)cc2O[C@@H]1CN(C)C(=O)C1CCCCC1,32,7,-31[16.7 µM],-10,76*,1
C[C@@H]1CN([C@H](C)CO)C(=O)c2cccc(N(C)C)c2O[C@@H]1CN(C)C,-2,5,2[16.7 µM],27,-19,-2
COc1ccc(C(=O)NC(C)c2nnc(SCC(=O)Nc3nc(C)cs3)n2C)cc1 (configuration not stated),.,-5,-28,.,.,.
CCCCCCNC(=O)O[C@H]1Cn2c(=O)ccc(=O)n2[C@@H]2CN(S(=O)(=O)c3ccc(C)cc3)C[C@]12O,71*,15,6,-32,77*,-5
COc1ccc(CN(C)C[C@H]2Oc3ccc(NC(=O)Nc4ccc5c(c4)OCO5)cc3C(=O)N([C@@H](C)CO)C[C@H]2C)cc1,-1,-5,12[16.7 µM],-3,.,0
C=CCc1c(Cl)nc(C)nc1NCc1ccccc1,11,-4,59*,-5,2,3
C[C@H]1CCCCO[C@@H](CN(C)C(=O)NC2CCCCC2)[C@@H](C)CN([C@@H](C)CO)C(=O)c2cc(NC(=O)Nc3ccc(F)cc3)ccc2O1,-6,-5,-3[16.7 µM],-5,54,-1
C=CCN=C1NC(c2ccc(Cl)cc2)C(C(=O)OC)=C(C)N1Cc1cccc(C(F)(F)F)c1 (configuration not stated),33,.,60*,-11,27,4
CC(C)NC(=O)N(C)C[C@H]1Oc2c(NC(=O)Nc3ccc(C(F)(F)F)cc3)cccc2C(=O)N([C@@H](C)CO)C[C@H]1C,11,-8,56*[16.7 µM],7,29,3
COc1ccccc1S(=O)(=O)N1CC[C@H]2[C@@H](CO)N(C)c3ccc(-c4ccc(C#N)cc4)cc3[C@H]21,9,6,.,19,107*,0
Cc1ccc(NC(=O)COC(=O)CCC2CCCC2)c(Br)c1,-77,4,.,15,-21,9.4*

# Screening data deposited in PubChem by Broad Institute.
